Among all 360,000 compounds or so, about 2,400 (0.67%) were called active. This is one part of a sample in which actives are shown more often than they occur.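 The calls were made as follows: active = activation above a run cutoff, the mean activation of all tested compounds plus 3 SD (cut at about 14% in these data); inactive = the rest.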
Biological target: 5-hydroxytryptamine receptor 2A (Mus musculus) (UniProt P35363)
Assay: activation of mouse 5-HT2A receptor – cell-based, luminescence, primary screen (AID 624169);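 also: 0% = plate median of compound wells and 100% = 30 µM serotonin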
Conditions: CHO-K1 mHTR2A beta-arrestin complementation, at 7.6 µM, hits give high values, percent of 30 µM serotonin response

5-hydroxytryptamine receptor 2A (Mus musculus), sequence (P35363 whole entry, looked up): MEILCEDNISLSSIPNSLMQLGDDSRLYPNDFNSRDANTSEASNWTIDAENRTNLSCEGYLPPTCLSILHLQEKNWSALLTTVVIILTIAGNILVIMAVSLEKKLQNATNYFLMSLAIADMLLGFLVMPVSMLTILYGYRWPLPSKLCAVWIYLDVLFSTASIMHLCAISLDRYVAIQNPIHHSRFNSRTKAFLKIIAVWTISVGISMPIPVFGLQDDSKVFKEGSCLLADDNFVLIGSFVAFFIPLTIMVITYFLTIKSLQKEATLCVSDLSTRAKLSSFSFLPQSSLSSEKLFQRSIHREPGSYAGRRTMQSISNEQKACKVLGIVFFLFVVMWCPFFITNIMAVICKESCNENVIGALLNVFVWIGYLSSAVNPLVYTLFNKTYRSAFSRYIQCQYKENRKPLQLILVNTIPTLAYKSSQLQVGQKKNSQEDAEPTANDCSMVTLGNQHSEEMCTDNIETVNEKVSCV

activation, inactive:
CC(C)COC(=O)n1c(=O)oc2ccc(S(=O)(=O)N3CCCCC3)cc21 0.93%
O=C(c1ccc2ccccc2n1)N1CCN(c2ccccc2Cl)CC1 7.25%
CCN(CC(=O)Nc1cccc(S(=O)(=O)N2CCCCC2)c1)Cc1ccccc1 -11.3%
Cc1cccc(CN2CCN(C3CN(Cc4cn(Cc5ccccc5F)nn4)S(=O)(=O)C3)CC2)c1 (stereo not drawn) 7.98%
COc1ccc(C(=O)COC(=O)c2ccc3ccccc3n2)cc1 -0.68%
CCC(C)N1CC(=O)N2Cc3[nH]c4ccccc4c3C[C@H]2C1=O (stereo partly drawn) -3.21%
Cc1ccc(OCCC(=O)OCC(=O)N2c3ccccc3NC(=O)C2(C)C)cc1 -2.36%
Cc1ccc2nc(-c3ccncc3)cc(C(=O)Nc3ccc(OC(F)F)cc3)c2c1 -2.82%
COc1cc(Cl)ccc1OCc1cc(C(=O)N(C)CCc2c(C)n[nH]c2C)no1 -10.7%
CN(C(=O)c1ccc(NC(=O)Cc2cccc(NC(=O)C3CCN(C(=O)c4ccccc4)CC3)c2)cc1)C1CC1 -6.22%
CCN(CC(=O)Nc1ccccc1OC)C(=O)Cn1cnc2ccccc2c1=O 2.03%
COc1ccc2c(c1)C(=C(C#N)C#N)C(=O)N2CCc1ccccc1 -0.11%
Cc1cccc(CNC(=O)c2sc(=O)n(Cc3ccccc3C)c2C)c1 -9.77%
O=C1N(Cc2ccc3c(c2)OCO3)c2ccccc2C1(O)c1c[nH]c2ccccc12 (stereo not drawn) 4.88%
C/C(=N\NC(=O)CSc1nc2ccccc2c(=O)n1-c1ccccc1C)c1cccs1 -1%
Cc1cccc(-n2c(Cc3cc(=O)[nH]c(=O)[nH]3)nnc2SCC(=O)Nc2cccc(C(F)(F)F)c2)c1 3.15%
CCOCCCNC(=O)C(=O)NCCCOCC 0.95%
O=C(CCCN1C(=O)c2cccc3cccc(c23)C1=O)N1CCN(Cc2ccc3c(c2)OCO3)CC1 -3.63%
COC(=O)c1ccc2nc(-c3cccc(Br)c3)c(Cc3ccc(OC)cc3C)n2c1 -0.25%
CC(=O)c1ccc(OCCCC(=O)Nc2ccc(C)c(S(=O)(=O)N3CCOCC3)c2)cc1 4.29%
COc1ccc(C(=O)Nc2c(N)nc(SCC(=O)N3CCC(C)CC3)[nH]c2=O)cc1OC 3.82%
CC(C(=O)N(C)CC(=O)Nc1ccccc1C(F)(F)F)N1C(=O)c2ccccc2C1=O (stereo not drawn) -1.36%
COc1cccc(C2c3[nH]c4ccccc4c3CCN2Cc2cccc(C)n2)c1 (stereo not drawn) -2.83%
COc1ccc(C2/C(=C(/O)c3ccccc3)C(=O)C(=O)N2c2ncccn2)cc1OC (stereo not drawn) -1.25%
Cc1cc(NC(=O)/C=C/C(=O)N(CC(=O)NC2CCCC2)c2ccc(F)cc2)no1 5.36%
Cc1nc2ccc(NC(=O)C3CCCCC3)cc2s1 5.67%
O=C(C[C@H]1C[C@@H]2c3cc(NC(=O)C4CCC4)ccc3O[C@@H]2[C@H](CO)O1)NC1CCCCC1 -0.85%

activation, active:
CC(=O)N1c2ccc(S(=O)(=O)N3CCC(C(=O)NC4CCCCC4C)CC3)cc2CC1C (stereo not drawn) 15.7%
CC(Nc1ccccc1)c1cccnc1 (stereo not drawn) 18.4%
COc1ccc(C(C)=O)cc1COC(=O)Cn1cnc2ccccc2c1=O 16.5%
O=C(Cc1ccsc1)N1CCN(S(=O)(=O)c2cc(C(F)(F)F)cc(C(F)(F)F)c2)CC1 16.3%
O=C(O)c1ccc(S(=O)(=O)N2CCC(Cc3ccccc3)CC2)cc1 22.2%
CCOC(=O)c1ccc(NC(=O)Cn2cnc3cc(C)c(C)cc32)cc1 17.4%

From PubChem BioAssay AID624169 (The Scripps Research Institute Molecular Screening Center, 2012)
